Reference: PubChem BioAssay (EPA / NIEHS)
The source made the active and inactive calls. How the source made its calls: active means hit-call score of the fitted dose curve at least 0.9, where 1 is the maximum; inactive means score below 0.9.

Experiment: ATG_TAL_CIS: Attagene CIS-FACTORIAL HepG2 Assay for human TAL Basal Promoter (AID 2282966)
Settings: HepG2 Attagene cis-factorial TAL promoter reporter; actives raise or lower the signal
Experimental: ATG_CIS is a cell-based, multiplexed-readout assay that uses HepG2, a human liver cell line, with measurements taken at 24 hours after chemical dosing in a 24-well plate.ATG_TAL_CIS is one of 52 assay component(s) measured or calculated from the ATG_CIS assay. It is designed to make measurements of mRNA induction, a form of inducible reporter, as detected with fluorescence intensity signals by Reverse transcription polymerase chain reaction (RT-PCR) and Capillary electrophoresis technology.Data from the assay component ATG_TAL_CIS was analyzed into 1 assay endpoint. This assay endpoint, ATG_TAL_CIS, was analyzed with bidirectional fitting relative to DMSO as the negative control and baseline of activity. Using a type of inducible reporter, measures of mRNA for gain or loss-of-signal activity can be used to understand the background control at the transcription factor-level as they relate to the gene . Furthermore, this assay endpoint can be referred to as a secondary readout, because this assay has produced multiple assay endpoints where this one serves a background control function. To generalize the intended target to other relatable targets, this assay endpoint is annotated to the background measurement intended target family, where the subfamily is internal marker.
Human liver HepG2 cells are transiently transfected with multiple reporter transcription units (MRTUs) in 6-well plates using FuGene 6 reagent (Roche; 3 ml FuGene/1 mg DNA). The MRTU constructs are regulated by a cis-regulating element (promoter). […] A major difference between the CIS and TRANS system is that in CIS activities of endogenous TFs are measured, whereas the TRANS assay evaluates changes in activities of exogenous, chimeric NR-Gal4 proteins. […] At the end of 24 hour incubation, total RNA was isolated using TriZol reagent (Invitrogen). The isolated RNA is then reverse-transcribed using oligo(dT) primer and Mo-MLV reverse transcriptase (Invitrogen) with DNAse I (Ambion) treatment for 30 min. The one-tenth of the produced cDNA was amplified by PCR using Taq DNA polymerase (Invitrogen) and two reporter sequence-specific primers. The PCR products were fluorescently labeled by primer extension with 6-arboxyfluorescein (6-FAM) 5'-labeled reporter sequence-specific primer (2 min at 95 C, 20 s at 68 C and 10 min at 72 C) and these products were digested with 5U of HpaI (New England Biolabs) for 2h at 37 C. The fragments were purified using Qiaquick PCR columns (Qiagen), analyzed on an ABI 3130xL genetic analyzer (Applied Biosystems) with peak positions identified by using a set of X-rhodamine (ROX)-labeled MapMarker1000 molecular weight standards (BioVentures). The raw capillary electrophoresis data was processed using Attagraph software (Attagene).

Structure (SMILES)	outcome	AC50
Cc1ccc(Nc2ccc(O)c3c2C(=O)c2ccccc2C3=O)cc1	inactive	–
O=c1[nH]c(=O)n([C@H]2CCCO2)cc1F	inactive	–
c1ccc(CCCc2ccccn2)cc1	inactive	–
CCC(O)CO (stereo not given)	inactive	–
Nc1ccc(F)c([N+](=O)[O-])c1	inactive	–
c1cc(C(c2ccc(OCC3CO3)cc2)c2ccc(OCC3CO3)cc2)ccc1OCC1CO1 (stereo not given)	–	24.2 µM (active)
c1ccc2[nH]ccc2c1	inactive	–
CN(CCOc1ccc(CC2SC(=O)NC2=O)cc1)c1ccccn1 (stereo not given)	inactive	–
CC(C)OP(=O)(CP(=O)(OC(C)C)OC(C)C)OC(C)C	inactive	–
CCCCCCCCCCCCCCCC(=O)OC[C@H](O)[C@H]1OC(=O)C(O)=C1O	–	100 µM (active)
[Ca+2]	inactive	–
C=C(C)C(=O)NCCCN(C)C	inactive	–
CC(=O)OCCOC(C)=O	inactive	–
Sc1nc(S)nc(S)n1	inactive	–
C=CC(C)(O)CCC=C(C)CCC=C(C)C (stereo not given)	–	166 µM (active)
Clc1cccc(Cl)n1	inactive	–
C=C[Si](OCC)(OCC)OCC	inactive	–
CCCCCCOC(=O)CCCCC	inactive	–
O=S(=O)(O)c1cccc2c(S(=O)(=O)O)cccc12	inactive	–
Fc1c(F)c(F)c(Br)c(F)c1F	inactive	–

Structure (SMILES)	outcome	AC50
Cc1ccccc1C=O	inactive	–
CCCC1CCC(=O)O1 (stereo not given)	inactive	–
Nc1cc([N+](=O)[O-])ccc1O	inactive	–
C=CC(=O)NCOCC(C)C	inactive	–
C/C=C(\C)C(=O)OCc1ccccc1	inactive	–
C=C(C)C(=O)Nc1ccc(Cl)c(Cl)c1	inactive	–
COc1ccc(Cl)cc1C	inactive	–
CCCCCOC(=O)CCC	inactive	–
CC1CC(OC(=O)c2ccccc2O)CC(C)(C)C1 (stereo not given)	–	181 µM (active)
CC(C=O)Cc1ccc(C(C)C)cc1 (stereo not given)	inactive	–
OCC(CO)(CO)COCC(CO)(CO)CO	inactive	–
CN1Cc2c(N)cccc2C(c2ccccc2)C1 (stereo not given)	inactive	–
Cc1cccc(Nc2ccccc2C(=O)O)c1C	inactive	–
CCCCCCCCCCN	inactive	–
CCc1c(C)cc(N)c(CC)c1N	inactive	–
O=C(O)CCCCC1CCSS1 (stereo not given)	inactive	–
CC(C)(C)NC(N)=O	inactive	–
OCc1cccnc1	inactive	–
CNC(=O)Oc1ccc2c(c1)[C@]1(C)CCN(C)[C@@H]1N2C	inactive	–
O=C(OCc1ccccc1)C(=O)OCc1ccccc1	inactive	–
